From the supplement of paper PMC4466236
Over roughly 33,000 sequences, “E-score (dimensionless, -0.5 to 0.5)” has its median near -0.058; the highest 2% begin near 0.35. The sample holds the highest values, similar sequences and a random draw of the others, so the mix is not that of the screen.

Tested on: MvaT
Test: PBM 8-mer E-score (mean of HK and ME arrays) (E-score (dimensionless, -0.5 to 0.5)); higher = stronger relative binding preference
Procedure, shortened: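 Reported values are rank-based E-scores, taken as the mean of two universal arrays and parsed with a custom script. Each 8-mer score falls between -0.5 and 0.5. The arrays, ME and HK, were double-stranded 60-mers with a constant 25-mer primer region and a variable 35-mer region covering all 8-mers. They were probed, by an earlier protocol, with full-length P. aeruginosa MvaT carrying an N-terminal glutathione S-transferase fusion.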

Compared with CCTGTCCG, CCTCGAGC is higher in “PBM 8-mer E-score” value: -0.203 for the first, -0.149 for the second.

Compared with CAGTTGCG, TATTATCA is higher in “PBM 8-mer E-score” value: -0.0888 for the first, 0.404 for the second.

Going from AATTATCA to CATTATTA, the “PBM 8-mer E-score” value rises from 0.325 to 0.432.

Compared with CCTTATTC, GATTATCA is higher in “PBM 8-mer E-score” value: 0.189 for the first, 0.193 for the second.

Going from CATTATCA to CATTATTC, the “PBM 8-mer E-score” value rises from 0.169 to 0.363.

Going from CATTATCC to GATTATTA, the “PBM 8-mer E-score” value rises from 0.235 to 0.391.

Going from GATTATCC to GATTATGC, the “PBM 8-mer E-score” value falls from 0.209 to 0.148.

Compared with CATTATGA, AAGTTCCA is lower in “PBM 8-mer E-score” value: 0.214 for the first, 0.2 for the second.

Going from CGGGTTCC to CGGAAAAG, the “PBM 8-mer E-score” value rises from -0.15 to 0.00958.

First: AAATGGTC
Second: TACGTGCA
The “PBM 8-mer E-score” value of the first is lower: -0.0709 for the first, 0.0131 for the second.

First: AGGCCTAT
Second: TAGCATCA
The “PBM 8-mer E-score” value of the first is lower: -0.235 for the first, 0.0156 for the second.

First: ATTACCGA
Second: GGCGATAA
The “PBM 8-mer E-score” value of the first is lower: 0.0931 for the first, 0.137 for the second.

First: AAATCATG
Second: ACTGTAAA
The “PBM 8-mer E-score” value of the first is lower: -0.0303 for the first, 0.266 for the second.

First: ACTGTAAC
Second: ACTGTAAT
The “PBM 8-mer E-score” value of the first is lower: 0.246 for the first, 0.351 for the second.

First: AATGTAAT
Second: AATGTAAC
The “PBM 8-mer E-score” value of the first is higher: 0.365 for the first, 0.267 for the second.

Compared with AATGTAAG, GGTATGAC is lower in “PBM 8-mer E-score” value: 0.293 for the first, -0.144 for the second.

Going from ATAATGGG to AGGTTAAA, the “PBM 8-mer E-score” value falls from 0.229 to 0.0501.

Compared with ATCATTCC, AATGATTC is higher in “PBM 8-mer E-score” value: -0.0603 for the first, 0.144 for the second.

Going from CGATAGCC to GCAGTTCC, the “PBM 8-mer E-score” value falls from -0.14 to -0.18.

Compared with CATTAGAA, AATTATCT is higher in “PBM 8-mer E-score” value: -0.0258 for the first, 0.296 for the second.

Going from AATTATAT to CATTATAC, the “PBM 8-mer E-score” value falls from 0.461 to 0.295.

First: AATTATAA
Second: AATTATAC
The “PBM 8-mer E-score” value of the first is higher: 0.468 for the first, 0.342 for the second.

First: GATTATGA
Second: AATTAGAT
The “PBM 8-mer E-score” value of the first is lower: 0.0705 for the first, 0.284 for the second.

First: GATTATAC
Second: GATTATAA
The “PBM 8-mer E-score” value of the first is lower: 0.223 for the first, 0.41 for the second.

Compared with CATTATAA, CCAATGAC is lower in “PBM 8-mer E-score” value: 0.389 for the first, -0.153 for the second.

Compared with CATTGTGG, GGCTTTGA is lower in “PBM 8-mer E-score” value: -0.0595 for the first, -0.0706 for the second.

Going from ACACAGGC to TCCTACGA, the “PBM 8-mer E-score” value falls from -0.0277 to -0.0392.

First: AATTATAG
Second: CATTATAG
The “PBM 8-mer E-score” value of the first is higher: 0.37 for the first, 0.277 for the second.

Going from AATTATGT to AATTATGA, the “PBM 8-mer E-score” value falls from 0.366 to 0.317.

Going from AATTATGG to ACTCCTGA, the “PBM 8-mer E-score” value falls from 0.285 to -0.0172.

First: CAGTTAAC
Second: GAGTTAAC
The “PBM 8-mer E-score” value of the first is lower: 0.221 for the first, 0.254 for the second.

Compared with AAGTTAAG, GAGTTAAA is higher in “PBM 8-mer E-score” value: 0.243 for the first, 0.25 for the second.

Going from AAGTTAAC to AAGTTAAT, the “PBM 8-mer E-score” value rises from 0.379 to 0.385.

Compared with AAGTTAAA, TAGTTAAA is lower in “PBM 8-mer E-score” value: 0.411 for the first, 0.273 for the second.

Going from AAGTTACT to CGTTATTC, the “PBM 8-mer E-score” value falls from 0.339 to 0.24.

First: CGTTATTA
Second: AGTTATTA
The “PBM 8-mer E-score” value of the first is lower: 0.364 for the first, 0.414 for the second.

First: GGTTATTA
Second: AGTTATTG
The “PBM 8-mer E-score” value of the first is lower: 0.285 for the first, 0.312 for the second.

Going from CGTTATCA to AAAGTAGG, the “PBM 8-mer E-score” value falls from 0.111 to 0.0451.

Compared with CAAAGATC, AGTAAAAT is higher in “PBM 8-mer E-score” value: -0.0152 for the first, 0.308 for the second.

First: AATAAAAG
Second: AATAAAGT
The “PBM 8-mer E-score” value of the first is lower: 0.309 for the first, 0.372 for the second.

First: AATAAAAA
Second: ACTAAAAC
The “PBM 8-mer E-score” value of the first is higher: 0.415 for the first, 0.289 for the second.

First: AATAAAGG
Second: AATAAAGA
The “PBM 8-mer E-score” value of the first is lower: 0.228 for the first, 0.344 for the second.

Going from AATAAAAT to ACTAAAAA, the “PBM 8-mer E-score” value falls from 0.388 to 0.193.

Compared with ACTAAAAT, AATAAAAC is lower in “PBM 8-mer E-score” value: 0.39 for the first, 0.341 for the second.

First: CACCAGCC
Second: AGGCCTAC
The “PBM 8-mer E-score” value of the first is higher: -0.0802 for the first, -0.133 for the second.

First: CAAACCTA
Second: ATTTTCGA
The “PBM 8-mer E-score” value of the first is lower: 0.0792 for the first, 0.0907 for the second.

First: AGCGTTCC
Second: TTGAGAAA
The “PBM 8-mer E-score” value of the first is lower: -0.129 for the first, 0.135 for the second.

Compared with ACGTGGCC, CCCTGATC is lower in “PBM 8-mer E-score” value: -0.18 for the first, -0.224 for the second.

First: CTACATGC
Second: ATCGGTAA
The “PBM 8-mer E-score” value of the first is lower: -0.081 for the first, -3.6e-06 for the second.

Compared with GCCGCGTA, ACACCCCC is lower in “PBM 8-mer E-score” value: -0.0692 for the first, -0.251 for the second.

First: AGCACAAA
Second: AGGCACCT
The “PBM 8-mer E-score” value of the first is higher: 0.0677 for the first, -0.217 for the second.

Compared with GACTTTGC, ATAAAATA is higher in “PBM 8-mer E-score” value: 0.127 for the first, 0.427 for the second.

Compared with ATAAAATG, CTAAAATA is higher in “PBM 8-mer E-score” value: 0.249 for the first, 0.353 for the second.

Compared with GAAAAATA, ATAAAATC is lower in “PBM 8-mer E-score” value: 0.317 for the first, 0.193 for the second.

First: CTAAAATC
Second: GTAAAAAA
The “PBM 8-mer E-score” value of the first is higher: 0.148 for the first, 0.137 for the second.

Compared with GTAAAATA, TAAAAATA is lower in “PBM 8-mer E-score” value: 0.345 for the first, 0.3 for the second.

First: AATAAGTC
Second: ATATTGTG
The “PBM 8-mer E-score” value of the first is higher: 0.298 for the first, 0.251 for the second.

First: ACATTGTC
Second: ATATTGTC
The “PBM 8-mer E-score” value of the first is lower: 0.116 for the first, 0.346 for the second.

Going from CTATTGTC to CTATTGTA, the “PBM 8-mer E-score” value rises from 0.12 to 0.34.

First: ATATTGTA
Second: CTCGAGTA
The “PBM 8-mer E-score” value of the first is higher: 0.376 for the first, -0.0253 for the second.

Compared with AGCCAACA, AAGTCGAT is lower in “PBM 8-mer E-score” value: 0.0763 for the first, -0.0445 for the second.

Compared with AGCAGACG, ACTGCGAG is higher in “PBM 8-mer E-score” value: -0.169 for the first, -0.0652 for the second.

Compared with GATAATCA, AATAATCC is higher in “PBM 8-mer E-score” value: 0.176 for the first, 0.26 for the second.

First: GCTAATAA
Second: AATAATAT
The “PBM 8-mer E-score” value of the first is lower: 0.338 for the first, 0.453 for the second.

Going from TATAATAA to AGTAATAG, the “PBM 8-mer E-score” value falls from 0.477 to 0.213.

Compared with AGTAATAC, TATAATCA is higher in “PBM 8-mer E-score” value: 0.297 for the first, 0.389 for the second.

Compared with TAGAATAA, AATAATCA is lower in “PBM 8-mer E-score” value: 0.306 for the first, 0.259 for the second.

Going from AGTAATAT to AATAATCT, the “PBM 8-mer E-score” value falls from 0.418 to 0.314.

First: ACGCACTC
Second: AAAAAGAG
The “PBM 8-mer E-score” value of the first is lower: -0.0389 for the first, 0.0446 for the second.

Compared with AACGTTTG, AGCCGCAA is lower in “PBM 8-mer E-score” value: 0.0612 for the first, -0.0521 for the second.

First: GGGCCGAC
Second: GGCGGAAC
The “PBM 8-mer E-score” value of the first is lower: -0.267 for the first, -0.146 for the second.

First: ATCTTCAA
Second: GCCTTGGA
The “PBM 8-mer E-score” value of the first is higher: 0.0478 for the first, -0.206 for the second.

First: GGCACCCA
Second: CTCCACTC
The “PBM 8-mer E-score” value of the first is higher: -0.148 for the first, -0.232 for the second.

Compared with AATAAGAT, AATAAGAG is lower in “PBM 8-mer E-score” value: 0.356 for the first, 0.222 for the second.

First: CATAATAA
Second: AATAAGAA
The “PBM 8-mer E-score” value of the first is higher: 0.334 for the first, 0.318 for the second.

First: AATAATAA
Second: CATAATAG
The “PBM 8-mer E-score” value of the first is higher: 0.478 for the first, 0.318 for the second.

Going from GATAATAA to AATAGTAG, the “PBM 8-mer E-score” value falls from 0.404 to 0.294.

Compared with AATAATAG, AGGCATCG is lower in “PBM 8-mer E-score” value: 0.402 for the first, -0.134 for the second.

Going from TAAATCAA to AATTGGTG, the “PBM 8-mer E-score” value falls from 0.341 to 0.0491.

Going from CGCTGTAC to GCAGCTAA, the “PBM 8-mer E-score” value rises from -0.228 to 0.0363.

Going from AATAATAC to CATAATAC, the “PBM 8-mer E-score” value falls from 0.419 to 0.327.

Compared with GATAATAC, GGAAATCA is lower in “PBM 8-mer E-score” value: 0.301 for the first, -0.0787 for the second.

Compared with GAGGAATC, TCCATCAA is higher in “PBM 8-mer E-score” value: -0.0683 for the first, -0.032 for the second.

Compared with ACAAGGTA, AGTTAACT is higher in “PBM 8-mer E-score” value: -0.0731 for the first, 0.377 for the second.

Going from CGTTAACA to AGTTAACC, the “PBM 8-mer E-score” value rises from 0.114 to 0.142.

First: AGTTAACG
Second: AGTTAACA
The “PBM 8-mer E-score” value of the first is lower: 0.204 for the first, 0.348 for the second.

For TGTTAACA, the “PBM 8-mer E-score” value was 0.33.
